Screening data: PubChem, National Center for Advancing Translational Sciences (NCATS)
Hits are enriched below; roughly 19% of the tested compounds scored in any of these assays.
TDP1 cell noCPT: qHTS for Inhibitors of human tyrosyl-DNA phosphodiesterase 1 (TDP1): qHTS in cells in absence of CPT; DT40 Tdp1-/- hTDP1 cells, no CPT, ATP luminescence, 48 h; Potency, µM (series often up to 46.2 µM), usual class: inhibitors; actives 15% (n = 420,000); also: nearly all actives have a fitted effect of over 55% in size
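Camptothecin absent (DMSO only). Human TDP1-complemented DT40 knockout cells, 400 cells/well, 37 °C for minimum 48 hr; ATP measured via CellTiter-Glo, 30 min dark incubation, luminescence.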
TDP1 cell CPT: qHTS for Inhibitors of human tyrosyl-DNA phosphodiesterase 1 (TDP1): qHTS in cells in presence of CPT; chicken DT40 Tdp1-/-;hTDP1 cells + 20 nM CPT, ATP luminescence, 48 h; Potency, µM (titrated, usually from 46.2 µM), usual class: inhibitors; actives 12% (n = 420,000); also: nearly all actives have a fitted effect of over 55% in size
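Cell growth measured by CellTiter-Glo luminescence after a minimum 48 h, 37 C compound exposure with 20 nM CPT in Tdp1-knockout DT40 cells stably expressing hTDP1, seeded 400/well; qHTS titration format.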
TDP1 block: qHTS Assay for Inhibitors of Tyrosyl-DNA Phosphodiesterase (TDP1) | Tyrosyl-DNA phosphodiesterase 1 (Homo sapiens), Q9NUW8 | recombinant TDP1, AlphaScreen DNA substrate cleavage | Potency, µM (doses to about 130 µM), usual class: inhibitors | actives 0.28% (n = 350,000) | AID 485290, 2010; also: nearly all actives have a fitted effect of over 40% in size
Target sequence (Q9NUW8 whole entry, looked up): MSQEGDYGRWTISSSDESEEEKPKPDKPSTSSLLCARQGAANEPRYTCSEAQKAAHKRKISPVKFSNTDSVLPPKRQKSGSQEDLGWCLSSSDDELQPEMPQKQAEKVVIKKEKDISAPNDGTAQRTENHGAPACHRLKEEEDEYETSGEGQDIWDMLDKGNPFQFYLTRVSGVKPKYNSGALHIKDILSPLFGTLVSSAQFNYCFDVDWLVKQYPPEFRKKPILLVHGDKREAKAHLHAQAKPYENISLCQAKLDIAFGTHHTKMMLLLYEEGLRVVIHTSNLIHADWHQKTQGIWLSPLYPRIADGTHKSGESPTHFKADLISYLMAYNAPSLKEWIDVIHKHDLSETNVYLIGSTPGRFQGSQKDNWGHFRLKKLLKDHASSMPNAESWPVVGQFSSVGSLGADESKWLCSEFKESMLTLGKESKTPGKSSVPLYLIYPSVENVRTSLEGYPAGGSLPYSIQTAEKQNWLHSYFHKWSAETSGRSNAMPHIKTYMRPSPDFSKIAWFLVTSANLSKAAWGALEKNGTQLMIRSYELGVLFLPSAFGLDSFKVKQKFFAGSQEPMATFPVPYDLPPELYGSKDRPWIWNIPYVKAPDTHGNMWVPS
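Recombinant human Tdp1 (E. coli-expressed, 1 nM final) preincubated with compounds 15 min at room temperature, then 5'-biotin/3'-phosphotyrosine-FITC DNA substrate (15 nM final) added for 5 min. AlphaScreen beads (10 ug/ml final) added 10 min; cleavage lowers signal.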
Gal4-VP16 FLuc: VP16 counterscreen qHTS for inhibitors of ROR gamma transcriptional activity. Drosophila S2 Gal4-VP16 UAS-luciferase, luminescence, 20 h. Potency, µM (doses to about 53.6 µM), hits mostly inhibitors. actives 3.5% (n = 310,000);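 also: Gal4-VP16 expression switched on by copper sulfate through the metallothionein promoter; nearly all actives have a fitted effect of over 50% in size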
RORg inh: qHTS for inhibitors of ROR gamma transcriptional activity | Potency, µM (top dose mostly 53.6 µM), actives largely listed as inhibitors | actives 5.4% (n = 310,000) | Nuclear receptor ROR-gamma (Mus musculus), P51450 | Drosophila S2 Gal4-RORgamma UAS-luciferase reporter, 20 h; also: nearly all actives have a fitted effect of over 60% in size
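Luciferase reporter read in Schneider cells carrying Gal4-RORγ (mouse) and UAS-Photinus luciferase; cells given compound 1 h before 700 uM copper sulfate induction, then incubated 20 h at ambient temperature.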
Numbers stand for hits; . = inactive; ? = inconclusive; / = no result shown; [ ] = remark or other dose. Calls follow the shape of the dose curve; as a rule, active = well fitted curve in the direction sought with a large enough effect; inconclusive = small, poorly fitted or top-dose-only effect, or another doubt; inactive = no such curve, though single readings can be large; an effect the other way counts as inactive or inconclusive.

SMILES	TDP1 cell noCPT	TDP1 cell CPT	TDP1 block	Gal4-VP16 FLuc	RORg inh
CC1CCCCC1NC(=S)NC(=O)c1ccccc1Br (centres undefined)	?	?	.	5µM	2.8µM
CCCOCn1cc(F)c(=O)[nH]c1=O	.	.	.	.	.
O=C(NCC1CCCO1)c1cnn2c1NC(c1ccccc1)CC2C(F)(F)F (centres undefined)	.	.	.	.	.
Cn1cc(-c2nc3ccccc3[nH]2)c2ccccc21	?	?	.	.	.
COc1cccc(C2CC(c3cccc(NS(C)(=O)=O)c3)=NN2C(=O)c2ccccc2)c1OC (centres undefined)	21µM	23µM	.	.	2µM
O=C(NC(=S)NNC(=O)c1ccco1)c1ccccc1	16µM	?	.	11µM	11µM
CCCN(CC(=O)Nc1ccc(Cl)cc1Cl)C(=O)/C=C/c1cc(OC)ccc1OC	29µM	?	.	.	?
COc1ccc(C2c3c(N)nc(CCCc4ccccc4)nc3Oc3ccc4ccccc4c32)cc1OC (centres undefined)	/	/	.	/	/
O=C(NCc1ccccc1)C1CCC1	.	.	.	.	.
COc1ccc(Cl)cc1NC(=O)C1CC(c2ccccc2O)=NO1 (centres undefined)	.	.	/	.	.
O=C(c1ccco1)N1CCN(Cc2nc3ccc([N+](=O)[O-])cc3c(=O)n2-c2ccccc2F)CC1	8.2µM	?	.	.	.
N#Cc1ccsc1NC(=O)CSc1nnnn1-c1ccc(O)cc1	?	.	/	.	.
O=C(Nc1ccc(F)c(Cl)c1)c1cc(C2CCCCN2C(=O)CCc2ccccc2)on1 (centres undefined)	?	14.6µM	/	/	/
CC(C)(C)c1ccc(-n2ncc3c2CCCC3NC(=O)CN2CCCCC2=O)cc1 (centres undefined)	?	16.4µM	.	?	.
CCCCSc1nnc(CNC(=O)C23CC4CC(CC(C4)C2)C3)n1Cc1ccccc1	15µM	16µM	.	?	?
O=S1(=O)N=C(N/N=C/c2cccs2)c2ccccc21	?	.	/	0.501µM	0.891µM
CCOC(=O)c1sc2ncnc(NCc3ccco3)c2c1C	?	18µM	/	11µM	7.9µM
CCCCNC(=O)C1(C)CCCCN1C(=O)c1ccc2c(c1)C(C)(C)CCC2(C)C (centres undefined)	2.1µM	3.7µM	/	/	/
CC1CC(C)CN(c2ccc(-n3cnnn3)cc2[N+](=O)[O-])C1 (centres undefined)	?	.	.	.	.
NC(N)=NN=C(c1ccc(F)cc1)c1ccc(C(F)(F)F)cc1	2.3µM	2.6µM	/	/	/
Cc1ccc(CSC(Nc2ccc(F)cc2)=C(C#N)C#N)cc1	3.3µM	3.7µM	.	25µM	?
COc1ccc(OC)c(NC(=O)c2ccc(OCC(=O)N3CCOCC3)c(OC)c2)c1	?	.	.	/	/
COC(=O)[C@]1(Sc2ccccc2)CC(=O)N[C@@H]1c1ccccc1	?	.	/	/	/
NC(=S)N=Nc1ccc(O)cc1	18µM	21µM	/	/	/
CN(C)C(=O)c1cc(CNCc2ccc(C(F)(F)F)cc2)cc(NC(=O)c2ccccn2)c1	.	.	/	/	/
SMILES	TDP1 cell noCPT	TDP1 cell CPT	TDP1 block	Gal4-VP16 FLuc	RORg inh
COc1ccc(NCc2nnc(SCC(=O)NCc3ccccc3)n2-c2ccccc2OC)cc1	.	.	.	.	.
COC(=O)C(C)Nc1cccc(Br)c1 (centres undefined)	.	.	/	.	.
COCCn1nnnc1CN(Cc1cc2cc(OC)c(OC)cc2[nH]c1=O)C1CCCC1	.	.	.	.	.
CC(=O)c1cccc(NC(=O)C(C)n2c(=O)cc(C)c3c(C)nn(-c4ccccc4)c32)c1 (centres undefined)	.	.	.	/	/
COC(=O)CC(=O)CSc1nc(C)cc(C)c1C#N	?	29.1µM	.	.	.
Cc1cccc(C)c1NC(=O)c1cc(S(N)(=O)=O)c(Cl)cc1O	.	.	/	/	/
Cc1ccc(C)c(N2CCN(C(=O)CCCN3C(=S)NC(C)(C)CC3C)CC2)c1 (centres undefined)	10µM	18µM	.	4.5µM	5.6µM
CC1=C/C(=N\NC(=O)c2ccc(O)cc2)CC1	.	.	.	?	12.6µM
CN(c1ccccc1)S(=O)(=O)c1cccc(C(=O)NCc2ccccc2CN2CCCC2)c1	?	?	.	/	/
Cc1nc2ccccc2n1CC(=O)NC1CCCCCC1	13µM	12µM	.	20µM	.
CCCCCn1ccc(=O)c2c(C(F)(F)F)nccc21	18µM	13µM	.	?	?
COc1cccc(N(C(=O)c2snc(C(N)=O)c2N)C(C(=O)NCc2ccccc2)c2ccc(O)cc2)c1 (centres undefined)	18µM	?	.	.	.
COc1ccc(CCNC(=O)c2ccc3c(c2)N(Cc2ccc(Cl)cc2)C(=O)c2ccccc2S3)cc1OC	16.4µM	?	.	/	/
O=C(NCc1ccc(F)cc1)c1cccc2c1C(=O)c1ccc(Cl)cc1S2(=O)=O	/	/	.	/	/
CC1CCN(C(=O)CSc2nc(-c3ccc(C(C)C)cc3)no2)CC1	23.1µM	20.6µM	.	/	/
Cn1c(=O)c2c(nc(CN3CCC(C(N)=O)CC3)n2Cc2ccccc2F)n(C)c1=O	.	.	.	.	.
COCCn1c2nc(=O)n(-c3ccccc3)c(=O)c-2nc2ccccc21	12µM	?	/	/	/
CCC1(OC(=O)CN(C)C)C(=O)OCc2c1cc1n(c2=O)Cc2cc3c(N)cccc3nc2-1 (centres undefined)	0.18µM	0.16µM	/	/	/
O=C(CCCn1c(=O)oc2ccccc21)N1CCc2ccccc2C1	.	.	.	.	.
Cc1cc(C)nc(Nc2n[nH]c(-c3cccc4ccccc34)n2)n1	?	?	.	?	11µM
Oc1ccc(N=Nc2c(O)ccc3ccccc23)cc1	?	18.4µM	.	12.6µM	?
COc1cc(/C=C/C(=O)OCC(=O)N2CCN(S(=O)(=O)c3ccc(C)cc3C)CC2)cc(Cl)c1OC	18µM	?	.[0.505 µM]	/	/
CN(C)C(=O)c1ccc(-c2cncnc2NCc2cccs2)cc1	.	.	28µM	.	.
CCOC(=O)C(Cc1ccc(OC)c([N+](=O)[O-])c1)NC(=O)CCC(=O)Nc1ccc(C)cc1 (centres undefined)	.	.	.	.	.
CC(=O)Nc1ccc(CN2CCCCCC2)cc1	.	.	/	.	.
COc1ccc(C=C2SC(=S)NC2=O)cc1	18µM	?	/	/	/
CC(OC(=O)c1ccc(S(=O)(=O)NCc2ccco2)cc1)C(=O)Nc1ncc(Cl)cc1Cl (centres undefined)	.	?	/	?	.
CN(C)S(=O)(=O)c1ccc(C(=O)/C=C/c2cccnc2)cc1	21µM	8.2µM	.	?	?
COC(=O)[C@@H]1C[C@@]2(O)[C@@H](O)[C@@H](O)[C@@H](O)C[C@H]2N1Cc1ccc(Cl)cc1	.	.	.	.	.
